Bioassay records as filed in PubChem.
KCNQ2 pot = potentiators of rat KCNQ2 potassium channel. 310,000 tested, 0.54% active. B-score at 10 µM. CHO-K1 KCNQ2, FluxOR thallium flux fluorescence; hits give high values. Potassium voltage-gated channel subfamily KQT member 2 (Rattus norvegicus), O88943;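 active = fluorescence ratio B-score at least 3 SD of library B-scores, with initial fluorescence B-score within 3 of them, cut at about 5.3 in these data; same plate scores as AID 2156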;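 note: B-score of peak minus minimum over baseline fluorescence ratio after K+ and Tl+ stimulus; positive B-score means potentiation of KCNQ2 with more thallium influx and brighter signal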
Target sequence (O88943 whole entry, looked up): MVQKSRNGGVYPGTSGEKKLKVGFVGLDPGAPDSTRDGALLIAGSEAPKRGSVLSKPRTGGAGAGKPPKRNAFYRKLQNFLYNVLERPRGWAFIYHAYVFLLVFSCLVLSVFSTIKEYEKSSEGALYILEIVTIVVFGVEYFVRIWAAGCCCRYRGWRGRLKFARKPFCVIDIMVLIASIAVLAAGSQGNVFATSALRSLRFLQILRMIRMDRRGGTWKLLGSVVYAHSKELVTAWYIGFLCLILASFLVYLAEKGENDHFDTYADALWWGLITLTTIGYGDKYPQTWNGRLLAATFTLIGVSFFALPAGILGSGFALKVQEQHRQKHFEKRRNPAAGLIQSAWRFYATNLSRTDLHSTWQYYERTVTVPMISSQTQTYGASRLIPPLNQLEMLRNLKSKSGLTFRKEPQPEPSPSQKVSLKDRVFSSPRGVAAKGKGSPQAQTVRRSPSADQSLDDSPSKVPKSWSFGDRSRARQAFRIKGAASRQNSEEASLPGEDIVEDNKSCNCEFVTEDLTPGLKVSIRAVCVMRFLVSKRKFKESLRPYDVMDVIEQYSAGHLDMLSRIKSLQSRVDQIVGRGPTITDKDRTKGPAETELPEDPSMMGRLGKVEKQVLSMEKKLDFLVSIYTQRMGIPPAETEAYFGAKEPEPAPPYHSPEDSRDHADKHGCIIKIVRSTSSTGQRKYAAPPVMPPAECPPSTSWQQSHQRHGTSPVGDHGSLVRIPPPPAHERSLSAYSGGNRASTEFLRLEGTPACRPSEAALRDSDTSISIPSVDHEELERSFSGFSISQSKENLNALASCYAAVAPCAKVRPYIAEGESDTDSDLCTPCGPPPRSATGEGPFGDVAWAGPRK
KCNQ2 inh = rat KCNQ2 potassium channel inhibitors, primary screen, cell-based, CHO-K1, FluxOR thallium flux, B-score. 310,000 tested, 1.1% active. 20 min; hits give low values. Potassium voltage-gated channel subfamily KQT member 2 (Rattus norvegicus), O88943. B-score at 10 µM;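 active = fluorescence ratio B-score at most minus 3 library SDs, with starting brightness B-score within 2 library SDs, cut at about -5.5 in these data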
* = called active by the depositor; i = inactive; / = no result shown. Only some compounds are listed: those with a hit (about 1.6% of all), similar ones and a draw of the others.

SMILES	KCNQ2 pot	KCNQ2 inh
O=c1c2[nH]c3ccccc3c2ncn1CCC1=CCCCC1	/	i
COc1ccc(S(=O)(=O)NCC2CCCN(Cc3cn(C)nc3C)C2)cc1 (stereo not drawn)	/	i
CCOC(=O)C(NC(=O)c1ccccc1Cl)(Nc1ccc(C(F)(F)F)cc1)C(F)(F)F (stereo not drawn)	/	i
COc1ccccc1C(=O)NNC(=S)NC(=O)c1cccs1	/	i
CCOC(=O)c1cc2c(=O)n3cccc(C)c3nc2n(CCOC)c1=NC(C)=O	0.36	i
CCN(CC)c1nc(C)c2c(c1C#N)CC(C)(C)OC2	-6.7	-6.7*
O=C(CCNc1ccc(F)cc1)c1cccc([N+](=O)[O-])c1	/	i
C=CCN1C(=S)CC(c2ccccc2)=Nc2ccccc21	-6.7	-6.7*
CCOC(=O)C1=C(C)N=c2s/c(=C/c3ccccc3)c(=O)n2C1c1ccc(OC)c(OC)c1 (stereo not drawn)	/	i
CCC(C)NC(=O)C(=O)NCc1ccccn1 (stereo not drawn)	/	i
O=C(O)Cn1c(=O)c2c3c(sc2n(Cc2ccccc2F)c1=O)CCCC3	-6.2	-6.2*
O=C(CCc1nnc2ccc(NCc3ccco3)nn12)Nc1ccccc1F	1.9	i
O=C(N1CCOCC1)N1CCc2ccccc21	/	i
Cc1ccccc1NC(=O)c1nn(C)c2c1CS(=O)(=O)c1ccccc1-2	0.01	i
c1ccc(CN2CCN(c3ncnc4c3[nH]c3ccccc34)CC2)cc1	-8.1	-8.1*
COc1ccccc1CCNC(C)CCc1ccc(O)cc1 (stereo not drawn)	/	i
C=CCN1C(=O)/C(=C\c2ccco2)C(C(=O)OC)=C1C	0.71	i
CCn1c2c(c(=N)c3c1CCC3)CCCC2	0.8	i
Cc1ccccc1CSCc1nc2ccccc2[nH]1	/	i
O=C(CSc1nnc(C2CCCCC2)n1-c1ccccc1)NCc1ccco1	-5.6	-5.6*
CCOC(=O)C1CCN(C(=O)c2ccc3nc(-c4ccc(OC)cc4)c(-c4ccc(OC)cc4)nc3c2)CC1	/	i
Cc1ccccc1CC(=O)N1CC(C)OC(C)C1 (stereo not drawn)	0.52	i
Cc1cccc(NC(=O)[C@H](Cc2c[nH]c3ccccc23)NC(=O)[C@@H]2Cc3ccccc3CN2)c1	-6.5	-6.5*
Fc1ccc2nc(Nc3nc4c(F)cccc4s3)sc2c1	14*	i
Cc1ccc(N(Cc2ccccc2)C(=O)c2cccc(S(=O)(=O)N3CC(C)OC(C)C3)c2)cc1 (stereo not drawn)	0.29	i
SMILES	KCNQ2 pot	KCNQ2 inh
CC1CCCCN1C(=O)c1cc2nc(-c3ccccc3)cc(-c3ccccc3)n2n1 (stereo not drawn)	-5.7	-5.7*
CN(CCCN1CCOCC1)C(=O)c1cc(COc2cccc(C(F)(F)F)c2)on1	/	i
COc1ccc2nc(SCc3ccccc3C)nc(C)c2c1	/	i
N#CCSc1nc2scc(-c3cccs3)c2c(=O)n1CCc1ccccc1	-7	-7*
O=C(NCC1CCN(Cc2cccc(Cl)c2)CC1)Nc1ccccc1Cl	1.4	i
COc1ccccc1N1CCN(C(=O)COc2ccc(Cl)cc2Br)CC1	/	i
COc1ccccc1OCCNC(=O)CNC(=O)c1ccc2c(c1)OCO2	0.26	i
O=c1c2ccccc2nc(COc2ccccc2)n1/N=C/c1ccc(O)c(O)c1	/	i
CCn1c(CC(=O)Nc2ccc(C)cc2)nnc1SCC(=O)NCc1ccccc1	/	i
Cc1ccc(N=Cc2cc(Br)cc(Cl)c2O)cc1	12*	i
O=C(CCC1CCCC1)Nc1ccccc1-c1ccccc1	23*	i
Cc1nc(N2CCN(c3ccccc3)CC2)nc2c1C(=O)CC(c1ccccc1)C2 (stereo not drawn)	-6.1	-6.1*
COc1ccc(CNC(=O)C(c2ccco2)N(C(=O)c2snc(C(N)=O)c2N)c2cccc(OC)c2)cc1 (stereo not drawn)	/	i
COc1c(Cl)cc(-c2noc(C)c2C(=O)NCc2ccccc2)cc1Cl	4.4	i
O=C(O)c1cc(N/N=C/c2cccc3ccccc23)ccc1Cl	1.8	i
FC(F)(F)c1cnc(Nc2ccc(N3CCOCC3)cc2)c(Cl)c1	0.96	i
Cc1ccc(C)c2[nH]c(=O)c(C(c3nnnn3CCc3ccccc3)N3CCOCC3)cc12 (stereo not drawn)	-6	-6*
COc1ccccc1CNC(=O)c1cc(-c2ccccc2)nn1CC1CC(c2cccnc2)=NO1 (stereo not drawn)	-6.1	-6.1*
CCNC(=S)/N=C(/Nc1ccc(OC)cc1)Nc1nc(C)cc(C)n1	/	i
CCOCCCn1c(C)nc2c(c1=O)c1nc3ccccc3nc1n2CCC1=CCCCC1	-5.8	-5.8*
c1cc(-c2cc3cc(N4CCOCC4)ccc3o2)cs1	/	i
COc1cccc(NC(=S)N(C)C2CCN(C)CC2)c1	/	i
COc1cc(/C=N/NC(=O)Cc2ccc(Br)cc2)cc(OC)c1O	2.1	i
CC(C)OCCCn1c(=O)c2ccccc2n2c(CCC(=O)NC3CCN(Cc4ccccc4)CC3)nnc12	-6	-6*
Cc1ccc(C(=O)/C=C\C(=O)c2ccc(C)cc2)cc1	-5.7	-5.7*
SMILES	KCNQ2 pot	KCNQ2 inh
Cc1ccc2nc(SCc3nnc(-c4ccccc4Br)o3)[nH]c2c1	/	i
CCOc1ccc(NC(=O)NC(=O)N(C(C)C)S(C)(=O)=O)cc1	0.51	i
CC(=O)N1C(C(=O)O)Cc2c([nH]c3ccccc23)C1(C)C (stereo not drawn)	7.3*	i
O=C(NCC(c1ccco1)N1CCc2ccccc2C1)c1cccc(F)c1 (stereo not drawn)	-5.8	-5.8*
COc1ccc(N(C)S(=O)(=O)c2cccc(C(=O)OC(C(=O)Nc3cc(C)cc(C)c3)c3ccccc3)c2)cc1 (stereo not drawn)	-5.7	-5.7*
Cc1oc2ccc(NS(=O)(=O)c3ccc(C(C)(C)C)cc3)cc2c1C(=O)Nc1ccccc1	-6	-6*
CC(C)NS(=O)(=O)c1ccc(Oc2ncc(C(F)(F)F)cc2Cl)cc1	/	i
Cc1nc(NC(=O)CSc2nnc(-c3ccc4c(c3)OCO4)o2)c(Cl)cc1Cl	18*	i
O=C(CSc1nc2ccccc2c(=O)n1Cc1ccco1)NCc1ccco1	1.1	i
Clc1cccc(Cl)c1Cn1cnc2c(NCc3ccco3)ncnc21	0.45	i
O=C(Cc1ccc(Cl)cc1Cl)NCc1cccnc1	/	i
COc1ccc(-c2cc(C(=O)Nc3cccc(Cl)c3)no2)cc1	/	i
CCn1cc(CN2CCC(n3nccc3NC(=O)c3ccc(OC)cc3)CC2)cn1	/	i
Cc1cccc(C(=O)Nc2nnc(C3=COCCO3)o2)c1	18*	i
Cc1cc(OC(=O)c2c(F)cc(F)cc2F)nc(C)n1	0.49	i
O=C(O)Cc1ccc(O)c(O)c1	/	i
C[C@H](NC(=O)COc1ccc(Cl)cc1)C(=O)N1CCC2(CC1)NCCc1[nH]cnc12	/	i
Cc1cc(C)c2c(N)c(C(=O)N3CCc4ccccc4C3)sc2n1	-7.7	-7.7*
